These results are taken from the OligoGym collection.
Further: reference of the scale not given here.

For the first test, the target named is SLC10A7. As to the kind of experiment: pooled miR-30 sensor sort-seq; sequence = guide strand. Particulars: shRNA.
On to ATCATGAGGAGTACACTGCTGC, for which the sensor-assay potency score (higher = more potent) was -0.556.

AACAGTATGAGAACAAGGCTGA: the sensor-assay potency score (higher = more potent) was found to be 0.508.

TATCTTCGGACAATCTGTCCAA displayed a sensor-assay potency score (higher = more potent) of -0.198.

TACATCATTATAAACTCTGTAA gave a sensor-assay potency score (higher = more potent) of -0.408.

TTCTGCCTTGATACCATCCAAG displayed a sensor-assay potency score (higher = more potent) of -1.16.

The sequence TAAACTATGTTTACTTACCAAA registered a sensor-assay potency score (higher = more potent) of -1.05.

In turn, ATGAGGAGTACACTGCTGCTGA registered a sensor-assay potency score (higher = more potent) of -0.89.

The sequence TTACTTACCAAAAAACTTCCAA came in with a sensor-assay potency score (higher = more potent) of 0.24.

A further test deals with SLC12A1. The description is as above. The settings on record: shRNA.
In the case of TTCCAATGCTAGTCTCTCCTGT, the sensor-assay potency score (higher = more potent) was found to be 0.793.

TTGAGTGCTGGCTTCCACCAGT returned a sensor-assay potency score (higher = more potent) of -0.0176.

Sequence TTTCTTGTTTATCAACAGCAGT registered a sensor-assay potency score (higher = more potent) of -1.1.

With TTGATGACAAACATGACTGCAC, the sensor-assay potency score (higher = more potent) was determined as 0.915.

In turn, TATGACACTAACTTGAAAGCGA came in with a sensor-assay potency score (higher = more potent) of 0.571.

For the sequence TTTGTGAGGATTTCCAACCAAG, the sensor-assay potency score (higher = more potent) was -0.956.

In turn, TATCTTTGATAGTCGCTTCCAA returned a sensor-assay potency score (higher = more potent) of 0.0928.

TTGCTCGTGAATCTCAAGCAGG gave a sensor-assay potency score (higher = more potent) of -0.686.

Take TTGAATATTTTGTAGACTCAAC: the sensor-assay potency score (higher = more potent) was -1.22.

Take TTTCTTATATCCAATCACCAGA: the sensor-assay potency score (higher = more potent) is -0.816.

Sequence TTGTGTGAGAATCATAAGCGTG gave a sensor-assay potency score (higher = more potent) of -0.782.

In the case of TTGTAGACTCAACTACTTCTTA, the sensor-assay potency score (higher = more potent) is -0.589.

A further test deals with SLC12A6. The test is described as above. Particulars: shRNA.
In the case of TTACTCGGGAACTAGATCGAGA, the sensor-assay potency score (higher = more potent) was -0.428.

Consider TAAGTCTTCATCTAGTTTCAGT, for which the sensor-assay potency score (higher = more potent) is -0.702.

TGTACTTGTAGATCATACCAGC: the sensor-assay potency score (higher = more potent) is -0.605.

In the case of TTTTAGTGTGTGGAGGTCCTTC, the sensor-assay potency score (higher = more potent) is -0.634.

TTTTTGAAGAAGTAGAGGCTGC registered a sensor-assay potency score (higher = more potent) of 0.521.

For TATTGAGATAAGCATTTCGAGC, the sensor-assay potency score (higher = more potent) was -1.39.

In the case of TTCTTTAGTAAGATGAAGCTGT, the sensor-assay potency score (higher = more potent) stood at 0.156.

TATCAAAATATTCATCTCCTTC showed a sensor-assay potency score (higher = more potent) of -0.342.

In turn, TTGTTAACTATAACCTCGTTGA gave a sensor-assay potency score (higher = more potent) of -0.0795.

In turn, TACTGTTGTCTTCTAATTGGGC gave a sensor-assay potency score (higher = more potent) of -0.548.

For TAGCTTGTAGCAGCCTCGGTGC, the sensor-assay potency score (higher = more potent) was -1.11.

The sequence TTGTCTCTGAGAACAACCCCTT yielded a sensor-assay potency score (higher = more potent) of -0.146.

A further test concerns the target SLC13A5. The description is as above. Particulars: shRNA.
With TTGCTGTCAGGAAACAACTCGT, the sensor-assay potency score (higher = more potent) is -0.663.

Consider TTATGTTCATTATGACTCCTGT, for which the sensor-assay potency score (higher = more potent) was determined as 0.0164.

Turning to TTGTCCACCAGCTCCAGGCCGG, the sensor-assay potency score (higher = more potent) is -0.842.

Take TATGACTCCTGTTTTCACCATG: the sensor-assay potency score (higher = more potent) is -1.13.

Regarding TTGACAGCCAAAAACACACAGA, the sensor-assay potency score (higher = more potent) was -0.786.

Turning to TACTGGACACACACCTGCCTGG, the sensor-assay potency score (higher = more potent) was -0.809.

TTTTTCTTGCTCTCTAGCCCGC: the sensor-assay potency score (higher = more potent) is -0.694.

On to TTGTCTCTCATGTCTGTCTCTT, for which the sensor-assay potency score (higher = more potent) was -0.189.
